From PubChem BioAssay AID1159580 (chemical genetic matrix, 2015)
Out of some 5,500 compounds screened, about 2,000 (36%) were called active. Inconclusive results (about 18%) are left out. No stated cut-off is given here; in the data, active means normalized growth mostly below about 0.91 (no sharp cut-off); inconclusive means no clear call, values can overlap the other calls; inactive means mostly above about 0.92. This is one part of the list.

Test: chemical genetic growth profiling, strain panel (AID 1159580);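 further: tested at 20 µM; growth read once vehicle control cultures reached saturation at 30 °C; 1 = growth at the plate median or of vehicle wells; lower values mean less growth of the strain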
Settings: S. cerevisiae deletion strains, growth OD

Measured: normalized growth

CCCCCCC/C=C\CCCCCCCCC(=O)O
inactive: locus YAL040C, strain CLN3, hits give low values 1.01 | locus YCL061C, strain MRC1 (second series), hits give low values 1.01 | locus YDR363W, strain ESC2, hits give low values 1.02 | locus YER002W, strain NOP16, hits give low values 1.03 | locus YGR229C, strain SMI1, hits give low values 1.01 | locus YMR307W, strain GAS1, hits give low values 1.01 | locus YNL153C, strain GIM3, hits give low values 0.946 | locus YNL175C, strain NOP13, hits give low values 0.996 | locus YNL197C, strain WHI3, hits give low values 1.01 | locus YNL224C, strain SQS1, hits give low values 1.01 | locus YOR083W, strain WHI5 (second series), hits give low values 1.01
